# PubChem BioAssay (EPA / NIEHS)
# Several values for one entry are separate records, joined by “and”; a condition that tells them apart may be missing. Equal entries are not always repeated. Inconclusive results are not listed. Where a structure was tested more than once in an assay, its records may differ in their call. Activity calls are given as the source filed them. How the source made its calls, unless noted: active means hit-call score of the fitted dose curve at least 0.9, where 1 is the maximum; inactive means score below 0.9.
# Assays:
# [1] = target: Paired box protein Pax-6 (Homo sapiens) (UniProt P26367); assay: ATG_Pax6_CIS: Attagene CIS-FACTORIAL HepG2 Assay for human Paired Box 6 (PAX6) (AID 2282956); settings: HepG2 CIS-FACTORIAL PAX6 reporter transcription, RNA readout; actives raise or lower the signal
# Paired box protein Pax-6 (Homo sapiens), sequence (P26367 whole entry, looked up): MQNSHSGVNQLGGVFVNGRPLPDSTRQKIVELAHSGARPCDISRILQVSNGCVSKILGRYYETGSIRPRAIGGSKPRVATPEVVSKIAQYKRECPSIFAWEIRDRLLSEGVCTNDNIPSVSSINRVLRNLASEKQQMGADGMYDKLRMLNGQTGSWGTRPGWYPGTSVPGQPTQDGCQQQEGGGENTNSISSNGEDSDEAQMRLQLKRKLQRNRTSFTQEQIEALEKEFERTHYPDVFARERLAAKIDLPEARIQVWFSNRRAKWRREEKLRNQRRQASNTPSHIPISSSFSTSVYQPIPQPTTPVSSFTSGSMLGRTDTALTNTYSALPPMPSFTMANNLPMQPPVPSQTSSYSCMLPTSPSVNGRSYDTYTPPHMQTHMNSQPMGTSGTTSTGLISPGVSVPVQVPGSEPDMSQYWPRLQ
# Method in brief: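 Fluorescent RT-PCR products separated by capillary electrophoresis report PAX6-linked promoter mRNA in HepG2 cells 24 h post-dose. Curves fitted bidirectionally, DMSO as negative control.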
# [2] = ATG_PXRE_CIS: Attagene CIS-FACTORIAL HepG2 Assay for human Pregnane X Receptor Element (PXRE) (AID 2282957); settings: HepG2 Attagene CIS-FACTORIAL PXRE reporter, mRNA; actives raise or lower the signal
# Method in brief: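 Endogenous transcription factor activity in HepG2 was gauged through induction of reporter mRNA driven by a cis-regulating promoter element, sampled 24 h post-treatment. Activity was fitted in both directions against DMSO negative control.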
# [3] = ATG_PPRE_CIS: Attagene CIS-FACTORIAL HepG2 Assay for human Peroxisome Proliferator-activated Response Element (PPRE) (AID 2282958); settings: HepG2 PPRE cis-element reporter, Attagene transcription factor profiling; actives raise or lower the signal
# Method in brief: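 Read-out: fluorescent reporter mRNA fragments resolved by capillary electrophoresis after RT-PCR. HepG2 cells carried transiently transfected PPRE-driven cis reporter constructs and were dosed for 24 h; gain or loss of signal fitted relative to DMSO.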
# [4] = ATG_Sox_CIS: Attagene CIS-FACTORIAL HepG2 Assay for human SRY-box transcription factor (SOX) (AID 2282960); settings: HepG2 Attagene cis-factorial SOX reporter, mRNA; actives raise or lower the signal
# Method in brief: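 Read-out: fluorescent RT-PCR products of SOX1-linked reporter transcripts resolved by capillary electrophoresis, fitted bidirectionally against DMSO. Transiently transfected HepG2 cells, 24 h after chemical exposure, endogenous transcription factor activity.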
# [5] = ATG_SREBP_CIS: Attagene CIS-FACTORIAL HepG2 Assay for human Sterol Regulatory Element Binding (SREBP) (AID 2282962); settings: HepG2 Attagene cis-factorial SREBP reporter, mRNA; actives raise or lower the signal
# Method in brief: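 Endogenous factor activity is measured in HepG2 through multiplexed reporter units under cis-element control. Following a 24 h incubation, reporter transcripts are reverse-transcribed, PCR-amplified and sized by capillary electrophoresis; activity is fitted in both directions relative to DMSO.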
# [6] = target: Signal transducer and activator of transcription 3 (Homo sapiens) (UniProt P40763); assay: ATG_STAT3_CIS: Attagene CIS-FACTORIAL HepG2 Assay for human Signal Transducer and Activator of Transcription 3 (STAT3) (AID 2282963); settings: HepG2, Attagene cis-factorial STAT3 reporter transcription; actives raise or lower the signal
# Signal transducer and activator of transcription 3 (Homo sapiens), sequence (P40763 whole entry, looked up): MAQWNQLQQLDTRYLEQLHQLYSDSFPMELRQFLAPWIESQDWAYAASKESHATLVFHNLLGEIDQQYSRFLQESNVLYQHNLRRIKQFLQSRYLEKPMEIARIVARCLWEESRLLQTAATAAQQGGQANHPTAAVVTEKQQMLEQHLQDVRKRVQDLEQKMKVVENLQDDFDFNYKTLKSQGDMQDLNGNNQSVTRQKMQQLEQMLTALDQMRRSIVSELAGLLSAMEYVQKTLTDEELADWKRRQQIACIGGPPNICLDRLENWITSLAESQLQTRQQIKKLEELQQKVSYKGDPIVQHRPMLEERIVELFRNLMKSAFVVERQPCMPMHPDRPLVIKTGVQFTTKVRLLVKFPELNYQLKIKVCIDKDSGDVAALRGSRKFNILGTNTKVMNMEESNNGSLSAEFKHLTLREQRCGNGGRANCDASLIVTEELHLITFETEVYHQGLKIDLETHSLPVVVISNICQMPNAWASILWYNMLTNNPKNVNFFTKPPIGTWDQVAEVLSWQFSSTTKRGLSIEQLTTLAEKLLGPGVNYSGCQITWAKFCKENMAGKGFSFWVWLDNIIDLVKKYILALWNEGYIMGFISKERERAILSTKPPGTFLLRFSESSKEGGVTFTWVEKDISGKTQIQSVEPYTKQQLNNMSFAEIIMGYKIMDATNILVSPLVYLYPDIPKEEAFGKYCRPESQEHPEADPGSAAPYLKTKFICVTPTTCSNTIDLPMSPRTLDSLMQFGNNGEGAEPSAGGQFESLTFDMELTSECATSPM
# Method in brief: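 HepG2, MRTU-transfected, 24 h dosing. RNA → RT → PCR → FAM label → HpaI → CE. Bidirectional fit vs DMSO.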
# [7] = ATG_TA_CIS: Attagene CIS-FACTORIAL HepG2 Assay for human TA Basal Promoter (AID 2282964); settings: HepG2 Attagene CIS-factorial TA basal promoter reporter; actives raise or lower the signal
# Method in brief: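 Cis-factorial format in HepG2: reporters report endogenous factors, not chimeric Gal4 fusions. After 24 h treatment, reporter transcripts were measured by RT-PCR-capillary electrophoresis fluorescence, analysed bidirectionally versus DMSO.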
# [8] = ATG_TCF_b_cat_CIS: Attagene CIS-FACTORIAL HepG2 Assay for human T-Cell-Factor with beta-catenin (TCF/b-cat) (AID 2282965); settings: HepG2 TCF/beta-catenin cis-reporter transcription, actives raise or lower the signal
# Method in brief: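 Using capillary electrophoresis as the read-out, labelled reporter cDNA fragments from transiently transfected HepG2 were sized and quantified. Exposure lasted 24 hours; activity in either direction was referenced to DMSO.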
# [9] = ATG_TAL_CIS: Attagene CIS-FACTORIAL HepG2 Assay for human TAL Basal Promoter (AID 2282966); settings: HepG2 Attagene cis-factorial TAL promoter reporter; actives raise or lower the signal;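 further: background control endpoint measuring basal TAL promoter reporter mRNA not a specific factor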
# Method in brief: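 Endogenous transcription-factor activity is sensed in HepG2 cells through transfected cis-promoter reporter constructs. After 24 h dosing, reporter transcripts are quantified by RT-PCR and capillary electrophoresis. Gain or loss of signal is fitted relative to DMSO.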
# [10] = ATG_TGFb_CIS: Attagene CIS-FACTORIAL HepG2 Assay for human Transforming Growth Factor (TGF) (AID 2282967); settings: HepG2 Attagene CIS TGFb reporter, mRNA transcription; actives raise or lower the signal
# Method in brief: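 Multiplexed cis-reporter HepG2 system, 24 h treatment; mRNA induction read by fluorescence after RT-PCR and CE; DMSO negative control, bidirectional curve fitting.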
# [11] = target: Nuclear receptor subfamily 1 group I member 3 (Homo sapiens) (UniProt Q14994); assay: ATG_CAR_TRANS: Attagene TRANS-FACTORIAL HepG2 Assay for human Constitutive Androstane Receptor (CAR) (AID 2282969; active means hit-call score of the fitted dose curve at least 0.9, where 1 is the maximum;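 further: activators raise reporter mRNA above DMSO so AC50 marks induction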); settings: HepG2 Attagene TRANS-FACTORIAL CAR reporter
# Nuclear receptor subfamily 1 group I member 3 (Homo sapiens), sequence (Q14994 whole entry, looked up, the tested form may be a part): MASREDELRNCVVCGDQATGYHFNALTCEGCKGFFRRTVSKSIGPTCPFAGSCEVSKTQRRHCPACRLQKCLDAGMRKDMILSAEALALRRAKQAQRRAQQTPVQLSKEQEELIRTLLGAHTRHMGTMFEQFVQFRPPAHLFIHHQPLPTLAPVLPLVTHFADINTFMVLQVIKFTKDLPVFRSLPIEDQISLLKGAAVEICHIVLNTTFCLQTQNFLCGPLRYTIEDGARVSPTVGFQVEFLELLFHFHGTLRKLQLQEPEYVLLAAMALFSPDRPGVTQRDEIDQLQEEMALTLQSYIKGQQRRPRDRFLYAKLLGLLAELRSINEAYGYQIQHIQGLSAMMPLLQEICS
# Method in brief: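 Steps: transient transfection of HepG2 with multiple GAL4-UAS reporter units; 24 h compound incubation; RNA isolation, RT-PCR, 6-FAM primer extension, HpaI digest; capillary electrophoresis. Gain-of-signal relative to DMSO negative control.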
# [12] = target: X-box-binding protein 1 (Homo sapiens) (UniProt P17861); assay: ATG_Xbp1_CIS: Attagene CIS-FACTORIAL HepG2 Assay for human X-box Binding Protein 1 (XBP1) (AID 2282972); settings: HepG2 XBP1 cis-element reporter, Attagene multiplex; actives raise or lower the signal
# X-box-binding protein 1 (Homo sapiens), sequence (P17861 whole entry, looked up): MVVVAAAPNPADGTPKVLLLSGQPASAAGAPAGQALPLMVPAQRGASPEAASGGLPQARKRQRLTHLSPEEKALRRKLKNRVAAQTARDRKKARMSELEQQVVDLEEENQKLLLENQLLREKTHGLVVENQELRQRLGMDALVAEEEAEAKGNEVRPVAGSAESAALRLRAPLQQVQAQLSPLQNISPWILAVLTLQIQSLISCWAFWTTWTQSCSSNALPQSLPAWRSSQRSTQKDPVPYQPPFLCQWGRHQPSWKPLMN
# Method in brief: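 Multiplexed cis-reporter readout in transfected HepG2 liver cells. Exposure lasted 24 hours. Activity in either direction was fitted against DMSO as negative control and baseline.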
# [13] = target: Androgen receptor (Homo sapiens) (UniProt P10275); assay: ATG_AR_TRANS: Attagene TRANS-FACTORIAL HepG2 Assay for human Androgen Receptor (AR) (AID 2282973; active means hit-call score of the fitted dose curve at least 0.9, where 1 is the maximum); settings: HepG2 Attagene TRANS-FACTORIAL AR reporter transcription
# Androgen receptor (Homo sapiens), sequence (P10275 whole entry, looked up, the tested form may be a part): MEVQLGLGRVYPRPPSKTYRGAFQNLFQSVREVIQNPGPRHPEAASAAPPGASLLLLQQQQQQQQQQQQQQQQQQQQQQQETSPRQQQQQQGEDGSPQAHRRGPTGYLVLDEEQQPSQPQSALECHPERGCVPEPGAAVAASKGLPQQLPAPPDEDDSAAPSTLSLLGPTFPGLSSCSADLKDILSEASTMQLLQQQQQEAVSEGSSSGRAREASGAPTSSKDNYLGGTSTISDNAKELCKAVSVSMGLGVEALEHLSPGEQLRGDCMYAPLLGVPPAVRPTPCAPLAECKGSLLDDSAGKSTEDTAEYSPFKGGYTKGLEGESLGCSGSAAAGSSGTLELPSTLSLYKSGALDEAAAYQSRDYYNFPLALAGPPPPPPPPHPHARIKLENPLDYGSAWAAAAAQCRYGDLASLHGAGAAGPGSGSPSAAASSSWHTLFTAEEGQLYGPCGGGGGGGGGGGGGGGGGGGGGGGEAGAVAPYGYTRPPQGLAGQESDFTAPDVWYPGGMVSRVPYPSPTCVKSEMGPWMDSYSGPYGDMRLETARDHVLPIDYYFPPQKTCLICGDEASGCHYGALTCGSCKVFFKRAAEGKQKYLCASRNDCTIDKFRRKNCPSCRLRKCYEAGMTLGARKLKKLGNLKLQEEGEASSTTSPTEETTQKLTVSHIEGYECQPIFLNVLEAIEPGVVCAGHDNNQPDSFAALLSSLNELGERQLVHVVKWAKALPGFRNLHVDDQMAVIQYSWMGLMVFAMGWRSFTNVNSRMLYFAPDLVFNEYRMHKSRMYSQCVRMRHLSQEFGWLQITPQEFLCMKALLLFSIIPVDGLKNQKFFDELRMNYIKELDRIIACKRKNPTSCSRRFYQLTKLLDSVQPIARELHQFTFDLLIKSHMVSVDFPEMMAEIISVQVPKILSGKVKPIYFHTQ
# Method in brief: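 Transfected HepG2, 24 h treatment, chimeric NR-Gal4 driving GAL4-UAS reporters. mRNA induction by RT-PCR/capillary electrophoresis fluorescence; DMSO as negative control and baseline.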
# [14] = ATG_M_19_TRANS: Attagene TRANS-FACTORIAL HepG2 Assay for M19 Transcription Factor (Internal Marker) (AID 2282974; active means hit-call score of the fitted dose curve at least 0.9, where 1 is the maximum); settings: HepG2 Attagene TRANS-FACTORIAL M19 internal marker reporter
# Method in brief: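 24 h chemical exposure of transiently transfected HepG2 (MRTU library). RNA → oligo(dT) RT → PCR → 6-FAM labelling → HpaI cut → CE fluorescence. Positive-direction fit vs DMSO baseline; background internal-marker readout.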
# [15] = ATG_RORE_CIS: Attagene CIS-FACTORIAL HepG2 Assay for human RAR-related Orphan Receptor Element (RORE) (AID 2282959); settings: HepG2 Attagene cis-factorial RORE reporter, mRNA; actives raise or lower the signal
# Method in brief: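 Readout: fluorescent reporter mRNA by RT-PCR plus capillary electrophoresis, 24 h after dosing transfected HepG2 cells. Endogenous transcription factor activity on a cis promoter element is measured. Gain or loss of signal fitted against DMSO.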
# [16] = target: Transcription factor Sp1 (Homo sapiens) (UniProt P08047); assay: ATG_Sp1_CIS: Attagene CIS-FACTORIAL HepG2 Assay for human Specificity Protein 1 (Sp1) (AID 2282961); settings: HepG2 Sp1 cis-reporter transcription, actives raise or lower the signal
# Transcription factor Sp1 (Homo sapiens), sequence (P08047 whole entry, looked up): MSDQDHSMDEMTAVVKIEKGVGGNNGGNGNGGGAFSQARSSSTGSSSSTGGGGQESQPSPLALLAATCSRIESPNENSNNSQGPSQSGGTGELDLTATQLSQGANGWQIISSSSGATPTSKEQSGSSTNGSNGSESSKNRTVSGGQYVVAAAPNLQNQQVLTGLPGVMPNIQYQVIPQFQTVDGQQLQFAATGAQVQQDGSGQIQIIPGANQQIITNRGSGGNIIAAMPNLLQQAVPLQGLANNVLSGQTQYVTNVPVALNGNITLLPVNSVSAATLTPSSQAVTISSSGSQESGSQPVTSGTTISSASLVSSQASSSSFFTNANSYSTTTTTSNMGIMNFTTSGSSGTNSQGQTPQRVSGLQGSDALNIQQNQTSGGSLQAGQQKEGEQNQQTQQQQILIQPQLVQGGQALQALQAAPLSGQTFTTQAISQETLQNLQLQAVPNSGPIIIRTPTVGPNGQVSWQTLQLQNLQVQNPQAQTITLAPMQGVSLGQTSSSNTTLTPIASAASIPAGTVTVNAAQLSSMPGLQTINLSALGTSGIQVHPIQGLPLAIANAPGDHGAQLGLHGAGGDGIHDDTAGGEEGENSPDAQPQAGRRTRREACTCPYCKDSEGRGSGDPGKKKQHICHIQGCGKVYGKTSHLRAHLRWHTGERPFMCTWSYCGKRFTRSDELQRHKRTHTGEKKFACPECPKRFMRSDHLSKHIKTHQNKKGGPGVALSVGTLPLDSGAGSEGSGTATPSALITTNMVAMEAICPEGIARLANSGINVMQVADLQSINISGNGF
# Method in brief: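 Read-out: fluorescence of 6-FAM-labeled, HpaI-digested RT-PCR products separated by capillary electrophoresis. HepG2 cells carried transfected cis-element reporter units and were exposed to chemicals for 24 h; gain or loss of signal fitted relative to DMSO.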
# [17] = target: Steroid hormone receptor ERR1 (Homo sapiens) (UniProt P11474); assay: ATG_ERRa_TRANS: Attagene TRANS-FACTORIAL HepG2 Assay for human Estrogen-Related Receptor alpha (ERRa) (AID 2282971; active means hit-call score of the fitted dose curve at least 0.9, where 1 is the maximum); settings: HepG2 Attagene TRANS reporter, ERRa transactivation
# Steroid hormone receptor ERR1 (Homo sapiens), sequence (P11474 whole entry, looked up, the tested form may be a part): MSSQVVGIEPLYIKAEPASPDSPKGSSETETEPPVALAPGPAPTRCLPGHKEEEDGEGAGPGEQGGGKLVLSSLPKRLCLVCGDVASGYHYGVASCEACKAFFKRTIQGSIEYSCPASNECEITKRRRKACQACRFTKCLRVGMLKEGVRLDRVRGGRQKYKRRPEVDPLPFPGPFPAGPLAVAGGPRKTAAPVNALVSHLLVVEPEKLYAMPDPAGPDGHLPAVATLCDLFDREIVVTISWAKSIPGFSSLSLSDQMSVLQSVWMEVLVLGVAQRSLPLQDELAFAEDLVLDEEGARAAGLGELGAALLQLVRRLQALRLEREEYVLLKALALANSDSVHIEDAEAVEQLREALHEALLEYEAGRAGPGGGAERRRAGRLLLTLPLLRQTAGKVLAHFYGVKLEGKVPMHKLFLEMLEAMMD
# Method in brief: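 HepG2 cells were transiently transfected with multiple GAL4-UAS reporter units, then dosed with compound for 24 h. Total RNA was reverse-transcribed, reporter cDNA PCR-amplified and fluorescently labelled, and fragments resolved by capillary electrophoresis; induction was compared with DMSO.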
# [18] = target: Estrogen receptor (Homo sapiens) (UniProt P03372); assay: ATG_ERa_TRANS: Attagene TRANS-FACTORIAL HepG2 Assay for human Estrogen Receptor alpha (ERa) (AID 2282970; active means hit-call score of the fitted dose curve at least 0.9, where 1 is the maximum); settings: HepG2 Attagene TRANS ERa GAL4 reporter, mRNA
# Estrogen receptor (Homo sapiens), sequence (P03372 whole entry, looked up, the tested form may be a part): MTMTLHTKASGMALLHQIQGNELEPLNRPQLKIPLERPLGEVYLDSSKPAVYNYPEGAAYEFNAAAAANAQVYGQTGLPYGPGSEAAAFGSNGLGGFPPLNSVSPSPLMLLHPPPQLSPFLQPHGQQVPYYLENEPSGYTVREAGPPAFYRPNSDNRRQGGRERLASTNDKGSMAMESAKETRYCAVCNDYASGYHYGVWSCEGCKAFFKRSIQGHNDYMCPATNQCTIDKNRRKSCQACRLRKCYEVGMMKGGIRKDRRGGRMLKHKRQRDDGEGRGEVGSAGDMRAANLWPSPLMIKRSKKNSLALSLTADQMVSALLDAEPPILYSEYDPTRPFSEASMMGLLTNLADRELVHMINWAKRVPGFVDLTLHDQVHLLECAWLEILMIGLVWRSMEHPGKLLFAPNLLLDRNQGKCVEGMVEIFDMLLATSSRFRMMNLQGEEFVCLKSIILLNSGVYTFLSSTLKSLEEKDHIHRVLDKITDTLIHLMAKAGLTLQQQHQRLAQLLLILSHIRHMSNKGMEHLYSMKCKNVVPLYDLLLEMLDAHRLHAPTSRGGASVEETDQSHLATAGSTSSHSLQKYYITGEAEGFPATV
# Method in brief: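 Transfected HepG2 cells carrying GAL4-UAS-driven reporter units were dosed for 24 hours. Total RNA was reverse-transcribed, reporter sequences PCR-amplified, FAM-labelled, HpaI-digested and resolved by capillary electrophoresis. Increases over DMSO control defined activity.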
# [19] = ATG_Hpa5_TRANS: Attagene TRANS-FACTORIAL HepG2 Assay for human GAL4-Hpa5 Hepatocyte Transcription Factor Basal Promoter (AID 2282975; active means hit-call score of the fitted dose curve at least 0.9, where 1 is the maximum;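 further: hits are increases in reporter mRNA over DMSO baseline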); settings: HepG2 Attagene GAL4-Hpa5 transcription reporter
# Method in brief: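 Gain-of-signal versus DMSO is fitted for reporter mRNA quantified by RT-PCR and capillary electrophoresis after 24 h exposure. This endpoint is an internal background marker in transiently transfected HepG2 cells carrying GAL4-UAS reporter units.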
# [20] = ATG_VDRE_CIS: Attagene CIS-FACTORIAL HepG2 Assay for human Vitamin D Receptor Element (VDRE) (AID 2282968); settings: HepG2 VDRE cis-reporter transcription, actives raise or lower the signal
# Method in brief: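 Steps: transfect HepG2 with multiple reporter transcription units; dose chemicals 24 h; isolate RNA; RT-PCR; label with 6-FAM primer extension; HpaI digest; capillary electrophoresis. Curves fitted both directions against DMSO.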
structure (smiles),measurement,setting,value
Oc1ccc(Cl)cc1Cc1ccccc1,AC50,[1],8.56 µM (active)
same,outcome,[1],inactive
same,outcome,[2],inactive
same,AC50,[3],9.13 µM (active) [middle of 6 runs]
same,outcome,[3],inactive
same,AC50,[4],8.2 µM (active)
same,outcome,[4],inactive
same,AC50,[5],7.03 µM (active) and 6.32 µM (active)
same,outcome,[5],inactive
same,outcome,[6],inactive
same,AC50,[7],17.5 µM (active)
same,outcome,[7],inactive
same,AC50,[8],16.4 µM (active)
same,outcome,[8],inactive
same,outcome,[9],inactive
same,outcome,[10],inactive
same,outcome,[11],inactive
same,AC50,[12],7.32 µM (active) and 11.2 µM (active) and 15.9 µM (active)
same,outcome,[12],inactive
same,outcome,[13],inactive
same,outcome,[14],inactive
Oc1cc(Cl)ccc1Oc1ccc(Cl)cc1Cl,AC50,[1],13.9 µM (active) and 8.6 µM (active)
same,outcome,[1],inactive
same,AC50,[2],2.98 µM (active) [middle of 7 runs]
same,outcome,[2],inactive
same,outcome,[3],inactive
same,AC50,[15],12.7 µM (active) and 15.1 µM (active) and 15.8 µM (active)
same,outcome,[15],inactive
same,AC50,[4],11.1 µM (active) and 10.3 µM (active)
same,outcome,[4],inactive
same,outcome,[16],inactive
same,outcome,[5],inactive
same,outcome,[6],inactive
same,AC50,[7],17.4 µM (active)
same,outcome,[7],inactive
same,AC50,[8],11.1 µM (active) and 19.2 µM (active) and 14.4 µM (active)
same,outcome,[8],inactive
same,AC50,[9],11.1 µM (active)
same,outcome,[9],inactive
same,outcome,[10],inactive
same,outcome,[11],inactive
same,outcome,[17],inactive
same,AC50,[12],11.3 µM (active) [middle of 7 runs]
same,outcome,[12],inactive
same,outcome,[14],inactive
CC1(C)C(C=C(Cl)Cl)C1C(=O)OC(C#N)c1ccc(F)c(Oc2ccccc2)c1 (stereo not given),outcome,[1],inactive
same,AC50,[2],2.93 µM (active)
same,AC50,[3],8.12 µM (active)
same,outcome,[15],inactive
same,outcome,[4],inactive
same,outcome,[5],inactive
same,outcome,[6],inactive
same,outcome,[7],inactive
same,outcome,[8],inactive
same,outcome,[9],inactive
same,outcome,[10],inactive
same,outcome,[11],inactive
same,outcome,[18],inactive
same,outcome,[17],inactive
same,outcome,[12],inactive
same,outcome,[14],inactive
same,outcome,[19],inactive
Cc1cc(C)nc(NC(=O)NS(=O)(=O)c2ccccc2C(=O)OC2COC2)n1,outcome,[1],inactive
same,outcome,[2],inactive
same,outcome,[3],inactive
same,outcome,[15],inactive
same,outcome,[4],inactive
same,AC50,[5],81.9 µM (active)
same,outcome,[6],inactive
same,outcome,[7],inactive
same,outcome,[8],inactive
same,outcome,[9],inactive
same,outcome,[10],inactive
same,outcome,[11],inactive
same,outcome,[18],inactive
same,outcome,[12],inactive
O=C(O)CCCOc1ccc(Cl)cc1Cl,outcome,[1],inactive
same,AC50,[2],27.1 µM (active)
same,outcome,[2],inactive
same,AC50,[3],22.9 µM (active)
same,outcome,[3],inactive
same,outcome,[15],inactive
same,outcome,[4],inactive
same,outcome,[5],inactive
same,outcome,[6],inactive
same,outcome,[7],inactive
same,outcome,[8],inactive
same,outcome,[9],inactive
same,outcome,[10],inactive
same,outcome,[20],inactive
same,outcome,[11],inactive
same,outcome,[12],inactive
same,outcome,[13],inactive
same,outcome,[14],inactive
same,outcome,[19],inactive
COP(=S)(OC)Oc1ccc([N+](=O)[O-])cc1,outcome,[1],inactive
same,outcome,[2],inactive
same,outcome,[3],inactive
same,outcome,[15],inactive
same,outcome,[4],inactive
same,outcome,[5],inactive
same,outcome,[6],inactive
same,outcome,[7],inactive
same,outcome,[8],inactive
same,outcome,[9],inactive
same,outcome,[10],inactive
same,outcome,[11],inactive
same,outcome,[18],inactive
same,outcome,[12],inactive
same,outcome,[14],inactive
